A short description of assay [1]: qHTS assay to identify small molecule antagonists of the glucocorticoid receptor (GR) signaling pathway - cell viability counter screen (AID 720693). Note: nearly all actives have a fitted effect of over 55% in size.
Assay [2] can be described thus: qHTS assay for identifying genotoxic compounds that show differential cytotoxicity against isogenic chicken DT40 cell lines with known DNA damage response pathways - wild type cell line (AID 743012). Note: nearly all actives have a fitted effect of over 60% in size. Note: potency is the fitted concentration of half-maximal effect. In short, it runs like this:
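First, wild type DT40 cells were plated at 300 per well and equilibrated about 0.5 h at 37 C/5% CO2. Next, compounds in DMSO were added and exposure lasted 40 h. Finally, CellTiter-Glo was added for 30 min at room temperature and luminescence recorded.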

Assay [3] in a line: qHTS assay for identifying genotoxic compounds that show differential cytotoxicity against isogenic chicken DT40 cell lines with known DNA damage response pathways - Rev3 mutant cell line (AID 743014; note: nearly all actives have a fitted effect of over 55% in size; note: potency is the fitted concentration of half-maximal effect). (Quantitative high-throughput screening tests each substance at several concentrations.)
Assay [4] is described as follows: qHTS assay for identifying genotoxic compounds that show differential cytotoxicity against isogenic chicken DT40 cell lines with known DNA damage response pathways - Rad54/Ku70 mutant cell line (AID 743015). Note: nearly all actives have a fitted effect of over 60% in size. Note: potency is the fitted concentration of half-maximal effect.
The nature of assay [5]: qHTS assay to identify small molecule antagonists of the androgen receptor (AR) signaling pathway - cell viability counter screen (AID 743033; note: nearly all actives have a fitted effect of over 45% in size).
Assay [6] can be described thus: qHTS assay to identify small molecule antagonists of the androgen receptor (AR) signaling pathway using the MDA cell line - cell viability counter screen (AID 743041; note: nearly all actives have a fitted effect of over 45% in size). The essentials:
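MDA-kb2 AR-luc human breast carcinoma cells (MMTV-luciferase, AR/GR responsive) were treated with compounds plus R1881 agonist for 16 h at 37 °C. Viability was read as CellTiter-Fluor fluorescence in the same wells as the reporter assay.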

Assay [7] concerns the target Androgen receptor (Homo sapiens) (UniProt P10275). Description: qHTS assay to identify small molecule agonists of the androgen receptor (AR) signaling pathway using the MDA cell line (AID 743040; note: nearly all actives have a fitted effect of over 20% in size). The essentials: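 MDA-kb2 breast carcinoma cells stably carrying an MMTV-driven luciferase reporter (AR- and GR-responsive) were seeded and held 5 h at 37C, 0% CO2, then exposed to compounds in DMSO for 16 h. Luminescence was read 30 min after ONE-Glo addition.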

Assay [8] has the same target. Description: qHTS assay to identify small molecule antagonists of the androgen receptor (AR) signaling pathway using the MDA cell line (AID 743042; note: nearly all actives have a fitted effect of over 55% in size). The essentials: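 MDA-kb2 cells (human breast carcinoma, stably carrying an MMTV-luciferase reporter responsive to AR and GR) were plated at 3,000 cells/well and preincubated 5 hr at 37C, then given compound plus R1881 agonist for 16 h. ONE-Glo luminescence was read.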

Results filed as inconclusive are left out. Calls of active or inactive are those of the source. Calls come from the whole dose curve; as a rule, active = well fitted curve in the direction sought with a large enough effect in the repeat runs; inconclusive = weak or mixed curves; inactive = no such curve, though single readings can be large; an effect the other way counts as inactive or inconclusive.

Sequence of Androgen receptor (Homo sapiens) (P10275 whole entry, looked up): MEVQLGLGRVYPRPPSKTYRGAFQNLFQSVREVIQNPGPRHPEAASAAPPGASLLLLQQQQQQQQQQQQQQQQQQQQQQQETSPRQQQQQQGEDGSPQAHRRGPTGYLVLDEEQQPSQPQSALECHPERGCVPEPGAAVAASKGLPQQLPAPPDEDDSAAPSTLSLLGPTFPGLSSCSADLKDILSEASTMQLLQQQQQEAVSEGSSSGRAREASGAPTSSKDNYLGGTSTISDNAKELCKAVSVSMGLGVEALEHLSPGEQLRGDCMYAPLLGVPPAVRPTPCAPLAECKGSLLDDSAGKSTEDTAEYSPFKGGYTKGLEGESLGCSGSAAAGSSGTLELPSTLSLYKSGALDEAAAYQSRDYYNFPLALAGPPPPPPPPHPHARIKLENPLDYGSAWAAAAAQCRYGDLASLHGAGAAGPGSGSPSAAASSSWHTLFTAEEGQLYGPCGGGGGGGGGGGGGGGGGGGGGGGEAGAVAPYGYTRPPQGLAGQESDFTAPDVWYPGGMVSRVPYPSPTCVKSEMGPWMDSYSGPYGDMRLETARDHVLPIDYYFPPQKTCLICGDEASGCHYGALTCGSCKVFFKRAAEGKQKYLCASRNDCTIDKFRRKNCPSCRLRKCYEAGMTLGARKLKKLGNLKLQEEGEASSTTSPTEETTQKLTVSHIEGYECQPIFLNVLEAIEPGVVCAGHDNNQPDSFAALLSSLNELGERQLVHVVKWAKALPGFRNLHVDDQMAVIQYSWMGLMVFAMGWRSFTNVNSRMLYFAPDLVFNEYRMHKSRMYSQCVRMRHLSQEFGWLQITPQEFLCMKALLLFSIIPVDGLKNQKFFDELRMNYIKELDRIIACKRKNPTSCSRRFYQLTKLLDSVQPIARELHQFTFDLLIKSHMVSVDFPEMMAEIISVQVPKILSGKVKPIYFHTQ

Consider `NS(=O)(=O)c1cc2c(cc1Cl)NC(Cc1ccccc1)NS2(=O)=O` (configuration not stated), for which the Potency entry in assay [1], in assay [2], in assay [3], in assay [4], in assay [5] and in assay [6] was “inactive” in each case.

`C[C@H](CSC(=O)c1ccccc1)C(=O)N1C[C@@H](Sc2ccccc2)C[C@H]1C(=O)O`: the Potency result in assay [1], in assay [2], in assay [3], in assay [4], in assay [5] and in assay [6] was “inactive” each time.

In the case of `CNc1cc(OC)c(C(=O)N[C@H]2CCN(Cc3ccccc3)[C@H]2C)cc1Cl`, the Potency entry in assay [1], in assay [5] and in assay [6] was “inactive” throughout. For the same compound, the Potency is 5.96 µM (active) in assay [2], 4.73 µM (active) in assay [3] and 8.41 µM (active) in assay [4].

`NCCCNCCCCNC(=O)C(O)NC(=O)CCCCCCN=C(N)N` (configuration not stated): the Potency result in assay [1], in assay [5] and in assay [6] was “inactive” throughout. Also, the Potency is 1.06 µM (active) in assay [2], 1.68 µM (active) in assay [3] and 0.841 µM (active) in assay [4].

For the compound `COc1ccc(CCNC[C@H](O)c2ccc(O)cc2)cc1OC`, the Potency entry in assay [1], in assay [2], in assay [3], in assay [4], in assay [5] and in assay [6] was “inactive” in each case.

For `CC(=O)N[C@@H](CC(=O)N[C@@H](CCC(=O)O)C(=O)O)C(=O)O`, the Potency entry in assay [1], in assay [2], in assay [3], in assay [4], in assay [5] and in assay [6] was “inactive” in each case.

Take `Cc1ccccc1OCC(O)CNCCOc1ccc(C(N)=O)cc1` (configuration not stated): the Potency entry in assay [1], in assay [2], in assay [3], in assay [4], in assay [5] and in assay [6] was “inactive” in each case.

For the compound `CC1(C)S[C@@H]2[C@H](NC(=O)C(C(=O)O)c3ccsc3)C(=O)N2[C@H]1C(=O)O` (some centres not stated), the Potency result in assay [1], in assay [2], in assay [3], in assay [4], in assay [5] and in assay [6] was “inactive” in each case.

Regarding `CC(=O)Nc1c(I)c(C(=O)O)c(I)c(N(C)C(C)=O)c1I`, the Potency entry in assay [1], in assay [2], in assay [3], in assay [4], in assay [5] and in assay [6] was “inactive” in each case.

For `NC[C@@H]1O[C@H](O[C@H]2[C@@H](O)[C@H](O[C@@H]3[C@@H](O)[C@H](N)C[C@H](N)[C@H]3O[C@H]3O[C@H](CN)[C@@H](O)[C@H](O)[C@H]3N)O[C@@H]2CO)[C@H](N)[C@@H](O)[C@@H]1O`, the Potency entry in assay [1], in assay [2], in assay [3], in assay [4], in assay [5] and in assay [6] was “inactive” each time.

Consider `CC(=O)N=c1sc(S(N)(=O)=O)nn1C`, for which the Potency result in assay [1], in assay [2], in assay [3], in assay [4], in assay [5] and in assay [6] was “inactive” each time.

On to `O=P(O)(O)OC(CO)CO`, for which the Potency result in assay [1], in assay [2], in assay [3], in assay [4], in assay [5] and in assay [6] was “inactive” throughout.

As to `COc1ccc(C(=O)CCC(=O)O)c2ccccc12`, the Potency result in assay [1], in assay [2], in assay [3], in assay [4], in assay [5] and in assay [6] was “inactive” in each case.

With `CC(=O)Nc1c(I)c(C(=O)N[C@H]2C(O)O[C@H](CO)[C@@H](O)[C@@H]2O)c(I)c(N(C)C(C)=O)c1I` (some centres not stated), the Potency result in assay [1], in assay [2], in assay [3], in assay [4], in assay [5] and in assay [6] was “inactive” in each case.

Consider `CCOC(=O)[C@H](CCc1ccccc1)N[C@H]1CCCN2CCC[C@@H](C(=O)O)N2C1=O`, for which the Potency result in assay [1], in assay [2], in assay [3], in assay [4], in assay [5] and in assay [6] was “inactive” throughout.

On to `CN1CCC(OC(=O)C(Oc2ccc(Cl)cc2)Oc2ccc(Cl)cc2)CC1`, for which the Potency result in assay [1], in assay [2], in assay [3], in assay [4], in assay [5] and in assay [6] was “inactive” in each case.

For `O=C(O)c1cc(O)c2c(c1)[O][Bi][O]2`, the Potency entry in assay [1], in assay [2], in assay [3], in assay [4], in assay [5] and in assay [6] was “inactive” throughout.

As for `Cc1cccc(C)c1Nc1ncccc1C(=O)O`, the Potency entry in assay [1], in assay [2], in assay [3], in assay [4], in assay [5] and in assay [7] was “inactive” in each case. Besides, the Potency entry in assay [6] and in assay [8] was “inactive” each time.

Consider `CO/N=C(\C(=O)N[C@@H]1C(=O)N2C(C(=O)OCOC(=O)C(C)(C)C)=C(/C=C\c3scnc3C)CS[C@H]12)c1csc(N)n1`, for which the Potency entry in assay [1], in assay [2], in assay [3], in assay [4], in assay [5] and in assay [6] was “inactive” throughout.

Regarding `COC(=O)C1=C(C#N)NC(C)=C(C(=O)OC(C)C)C1c1cccc([N+](=O)[O-])c1` (configuration not stated), the Potency result in assay [1], in assay [5] and in assay [6] was “inactive” throughout. Moreover, the Potency was 13.3 µM (active) in assay [2], 23.7 µM (active) in assay [3] and 18.8 µM (active) in assay [4].

As for `O=C(CCCN1CCC(C(=O)c2ccc(F)cc2)CC1)c1ccc(F)cc1`, the Potency result in assay [1], in assay [5] and in assay [6] was “inactive” each time. The Potency was 8.41 µM (active) in assay [2], 3.76 µM (active) in assay [3] and 7.5 µM (active) in assay [4].

Consider `CC(C)(S)[C@@H](N)C(=O)O`, for which the Potency entry in assay [1], in assay [2], in assay [3], in assay [4], in assay [5] and in assay [6] was “inactive” throughout.

In the case of `O=P(O)(O)OC[C@H](O)CO`, the Potency result in assay [1], in assay [2], in assay [3], in assay [4], in assay [5] and in assay [6] was “inactive” each time.

With `O=C(O)[C@@H](O)[C@H](O)[C@H](O)[C@@H](O)C(=O)O` (tested in a mixture with another compound), the Potency entry in assay [1], in assay [2], in assay [3], in assay [4], in assay [5] and in assay [6] was “inactive” each time.

Take `C[C@@H]1C/C=C/C=C/C=C/C=C/[C@H](O[C@@H]2O[C@H](C)[C@@H](O)[C@H](N)[C@@H]2O)C[C@@H]2O[C@](O)(C[C@@H](O)C[C@H]3O[C@@H]3/C=C/C(=O)O1)C[C@H](O)[C@H]2C(=O)O`: the Potency entry in assay [1], in assay [2], in assay [3], in assay [4], in assay [5] and in assay [6] was “inactive” throughout.

The values are drawn from PubChem BioAssay (Tox21).
